# Data published in article PMC10812921, “Transcriptional Coactivator BOB1 (OBF1, OCA-B) Modulates the Specificity of DNA Recognition by the POU-Domain Factors OCT1 and OCT2 in a Monomeric Configuration”.
# Assays:
# POU1 (OCT1 POU domain) = POU1 (OCT1 POU domain) (human, UniProt P14859 260-458); assay: EMSA-SELEX-seq; no BOB1; 20 mM Tris-HCl pH 7.6, 140 mM NaCl, 10% glycerol, 0.5 mM EDTA, 0.05% Triton X-100, 0.1 mg/mL BSA, 0.1 mg/mL poly(dI-dC), 5 mM DTT, room temperature, 20 min; high values mean tight binding; conditions: protein: recombinant; dsDNA, one strand shown
# Procedure, shortened: (§1)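 With or without 28 ng coactivator protein, 30 ng of tagged POU-domain protein was combined with 300 ng of a PCR-amplified double-stranded random 35-nt library in 20 μL Tris–HCl pH 7.6 binding buffer for 20 min at RT. The protein came from E. coli BL21 and had been purified under denaturing conditions and renatured. Four rounds of cutting complex bands from native 6% PAGE, elution and PCR amplification preceded Illumina sequencing. The binding preference figure is the percentage of sequenced 8-mers matching a motif pattern.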
# POU2 (OCT2 POU domain) = target: T1, POU2 (OCT2 POU domain) (human, UniProt P09086 175-386); assay: as above; conditions: protein: recombinant; dsDNA, one strand shown
# T1 sequence: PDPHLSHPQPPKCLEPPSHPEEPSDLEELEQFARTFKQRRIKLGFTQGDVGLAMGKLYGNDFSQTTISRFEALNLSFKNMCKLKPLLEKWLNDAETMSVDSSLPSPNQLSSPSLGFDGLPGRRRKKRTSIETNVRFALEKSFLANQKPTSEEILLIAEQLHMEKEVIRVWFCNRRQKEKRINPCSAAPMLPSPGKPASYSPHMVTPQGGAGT
# Procedure, shortened: as §1
# [1] = target: POU1 (OCT1 POU domain);BOB1 (OBF1, OCA-B) (human;human, UniProt P14859;Q16633 260-458;1-256, |); assay: EMSA-SELEX-seq; with BOB1 (ternary complex band); 20 mM Tris-HCl pH 7.6, 140 mM NaCl, 10% glycerol, 0.5 mM EDTA, 0.05% Triton X-100, 0.1 mg/mL BSA, 0.1 mg/mL poly(dI-dC), 5 mM DTT, room temperature, 20 min; high values mean tight binding; conditions: protein: recombinant;recombinant; copies: 1;1; dsDNA, one strand shown
# Procedure, shortened: as §1
# [2] = target: T2, POU2 (OCT2 POU domain);BOB1 (OBF1, OCA-B) (human;human, UniProt P09086;Q16633 175-386;1-256, |); assay: as above; conditions: protein: recombinant;recombinant; copies: 1;1; dsDNA, one strand shown
# T2 sequence 1: T1 sequence
# T2 sequence 2: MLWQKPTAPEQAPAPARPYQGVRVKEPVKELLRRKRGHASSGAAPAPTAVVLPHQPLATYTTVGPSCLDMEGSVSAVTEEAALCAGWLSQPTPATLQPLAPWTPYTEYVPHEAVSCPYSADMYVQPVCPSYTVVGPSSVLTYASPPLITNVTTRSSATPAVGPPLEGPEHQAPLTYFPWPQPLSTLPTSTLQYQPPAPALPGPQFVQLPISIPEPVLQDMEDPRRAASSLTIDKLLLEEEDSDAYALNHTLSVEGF
# Procedure, shortened: as §1
# Sequence of POU1 (OCT1 POU domain) (P14859 260-458): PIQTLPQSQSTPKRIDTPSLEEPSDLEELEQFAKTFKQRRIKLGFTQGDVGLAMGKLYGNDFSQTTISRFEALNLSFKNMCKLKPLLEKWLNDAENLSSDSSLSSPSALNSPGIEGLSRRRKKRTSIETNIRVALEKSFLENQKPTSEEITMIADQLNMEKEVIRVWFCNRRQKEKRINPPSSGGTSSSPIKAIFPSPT
Sequence,binding signal (POU1 (OCT1 POU domain)),binding signal (POU2 (OCT2 POU domain)),binding signal [1],binding signal [2]
ATGGAAAG,0.148 % of ANNNNAAN 8-mers,0.112 % of ANNNNAAN 8-mers,0.199 % of ANNNNAAN 8-mers,0.129 % of ANNNNAAN 8-mers
ACTCGAAT,0.0484 % of ANNNNAAN 8-mers,0.0518 % of ANNNNAAN 8-mers,0.0402 % of ANNNNAAN 8-mers,0.0504 % of ANNNNAAN 8-mers
ACCGTAAT,0.0454 % of ANNNNAAN 8-mers,0.0529 % of ANNNNAAN 8-mers,0.0332 % of ANNNNAAN 8-mers,0.0495 % of ANNNNAAN 8-mers
AGACGAAC,0.0202 % of ANNNNAAN 8-mers,0.0236 % of ANNNNAAN 8-mers,0.0137 % of ANNNNAAN 8-mers,0.0182 % of ANNNNAAN 8-mers
ACAGGAAC,0.0244 % of ANNNNAAN 8-mers,0.0265 % of ANNNNAAN 8-mers,0.0222 % of ANNNNAAN 8-mers,0.0239 % of ANNNNAAN 8-mers
AAGCAAAT,0.378 % of ANNNNAAN 8-mers,0.27 % of ANNNNAAN 8-mers,0.906 % of ANNNNAAN 8-mers,0.826 % of ANNNNAAN 8-mers
ATTCTAAC,0.0503 % of ANNNNAAN 8-mers,0.0495 % of ANNNNAAN 8-mers,0.0328 % of ANNNNAAN 8-mers,0.0322 % of ANNNNAAN 8-mers
AAAAGAAT,0.0858 % of ANNNNAAN 8-mers,0.088 % of ANNNNAAN 8-mers,0.0937 % of ANNNNAAN 8-mers,0.0817 % of ANNNNAAN 8-mers
AGGCCAAG,0.0271 % of ANNNNAAN 8-mers,0.0334 % of ANNNNAAN 8-mers,0.0312 % of ANNNNAAN 8-mers,0.0264 % of ANNNNAAN 8-mers
ACGCCAAA,0.0133 % of ANNNNAAN 8-mers,0.0219 % of ANNNNAAN 8-mers,0.016 % of ANNNNAAN 8-mers,0.0223 % of ANNNNAAN 8-mers
ACTACAAG,0.0194 % of ANNNNAAN 8-mers,0.0201 % of ANNNNAAN 8-mers,0.0183 % of ANNNNAAN 8-mers,0.0231 % of ANNNNAAN 8-mers
ACAGTAAC,0.0149 % of ANNNNAAN 8-mers,0.0242 % of ANNNNAAN 8-mers,0.0148 % of ANNNNAAN 8-mers,0.0149 % of ANNNNAAN 8-mers
AACACAAG,0.0194 % of ANNNNAAN 8-mers,0.0253 % of ANNNNAAN 8-mers,0.0219 % of ANNNNAAN 8-mers,0.0206 % of ANNNNAAN 8-mers
AGCAGAAC,0.0179 % of ANNNNAAN 8-mers,0.0299 % of ANNNNAAN 8-mers,0.0211 % of ANNNNAAN 8-mers,0.014 % of ANNNNAAN 8-mers
ATGAAAAA,0.149 % of ANNNNAAN 8-mers,0.123 % of ANNNNAAN 8-mers,0.204 % of ANNNNAAN 8-mers,0.121 % of ANNNNAAN 8-mers
AGGCAAAT,0.77 % of ANNNNAAN 8-mers,0.546 % of ANNNNAAN 8-mers,2.22 % of ANNNNAAN 8-mers,2.15 % of ANNNNAAN 8-mers
ACCGAAAG,0.0137 % of ANNNNAAN 8-mers,0.0144 % of ANNNNAAN 8-mers,0.0164 % of ANNNNAAN 8-mers,0.0149 % of ANNNNAAN 8-mers
AGTTCAAC,0.0229 % of ANNNNAAN 8-mers,0.0173 % of ANNNNAAN 8-mers,0.0246 % of ANNNNAAN 8-mers,0.0173 % of ANNNNAAN 8-mers
AATTGAAC,0.0492 % of ANNNNAAN 8-mers,0.0575 % of ANNNNAAN 8-mers,0.0386 % of ANNNNAAN 8-mers,0.052 % of ANNNNAAN 8-mers
ACCCGAAT,0.0233 % of ANNNNAAN 8-mers,0.0386 % of ANNNNAAN 8-mers,0.0219 % of ANNNNAAN 8-mers,0.0248 % of ANNNNAAN 8-mers
AGCGGAAC,0.0183 % of ANNNNAAN 8-mers,0.0224 % of ANNNNAAN 8-mers,0.0129 % of ANNNNAAN 8-mers,0.0157 % of ANNNNAAN 8-mers
ACTCAAAG,0.0336 % of ANNNNAAN 8-mers,0.0242 % of ANNNNAAN 8-mers,0.0367 % of ANNNNAAN 8-mers,0.0165 % of ANNNNAAN 8-mers
AGTACAAC,0.0164 % of ANNNNAAN 8-mers,0.0173 % of ANNNNAAN 8-mers,0.0152 % of ANNNNAAN 8-mers,0.0413 % of ANNNNAAN 8-mers
ACTGCAAG,0.0133 % of ANNNNAAN 8-mers,0.0144 % of ANNNNAAN 8-mers,0.016 % of ANNNNAAN 8-mers,0.0107 % of ANNNNAAN 8-mers
AATCCAAA,0.0507 % of ANNNNAAN 8-mers,0.0386 % of ANNNNAAN 8-mers,0.0726 % of ANNNNAAN 8-mers,0.0371 % of ANNNNAAN 8-mers
ATGTTAAA,0.212 % of ANNNNAAN 8-mers,0.216 % of ANNNNAAN 8-mers,0.0956 % of ANNNNAAN 8-mers,0.0892 % of ANNNNAAN 8-mers
ACAAGAAG,0.0347 % of ANNNNAAN 8-mers,0.0316 % of ANNNNAAN 8-mers,0.0273 % of ANNNNAAN 8-mers,0.0322 % of ANNNNAAN 8-mers
AAGACAAC,0.0168 % of ANNNNAAN 8-mers,0.019 % of ANNNNAAN 8-mers,0.0195 % of ANNNNAAN 8-mers,0.0157 % of ANNNNAAN 8-mers
AGCGGAAT,0.0622 % of ANNNNAAN 8-mers,0.0725 % of ANNNNAAN 8-mers,0.0546 % of ANNNNAAN 8-mers,0.0636 % of ANNNNAAN 8-mers
ACGAAAAT,0.106 % of ANNNNAAN 8-mers,0.0949 % of ANNNNAAN 8-mers,0.139 % of ANNNNAAN 8-mers,0.0834 % of ANNNNAAN 8-mers
